# Assay results taken from PubChem BioAssay AID1117290 (Broad Institute, 2014).
# Potency and affinity values are given separately. Activity calls are given as the source filed them.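 The calls were made as follows: active = every replicate test called active, each showing a drop in signal with a fitted potency within twice the top tested dose; inconclusive = tests disagree, or fits are weak, flat midrange or poor; inactive = every test flat, rising or fitted past the limit.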
# Experiment: lung carcinoma cell viability loss – CellTiter-Glo luminescence, dry powder, set 18, cytotoxicity control, dose response (AID 1117290)
row,Compound,outcome
1,O=[N+]([O-])c1cccc(S(=O)(=O)Nc2cc(C(F)(F)F)ccc2N2CCCCC2)c1,inactive
2,COc1ccc(C2=NN(c3ccc(C(=O)O)cc3)C(c3ccc(OC)c(OC)c3)C2)cc1 (stereo unspecified),inactive
3,CC(=O)N1CCN(C(=O)C2(NC(=O)Nc3ccc(C(C)C)cc3)CCCCC2)CC1,inactive
4,CC(=O)N1CCN(C(=O)C2(NC(=O)Nc3ccc(C)cc3)CC2)CC1,inactive
5,COc1ccc(C(=O)O)cc1S(=O)(=O)Nc1cc(C(F)(F)F)ccc1N(C)C,inactive
6,O=S(=O)(Nc1cc(C(F)(F)F)ccc1N1CCCCC1)c1ccc(Br)cc1,inactive
7,O=C(Nc1cc(C(F)(F)F)ccc1N1CCCCC1)c1ccc(S(=O)(=O)O)cc1,inactive
8,O=S(=O)(Nc1cc(C(F)(F)F)ccc1N1CCCCC1)c1ccc(Cl)cc1,inactive
9,CC(=O)N1CCN(C(=O)CNC(=O)Nc2ccc(C)cc2)CC1,inactive
10,COc1ccc(C(=O)O)cc1S(=O)(=O)Nc1cc(C(F)(F)F)ccc1N1CCN(C(C)=O)CC1,inactive
11,CC(=O)N1CCN(C(=O)C(C)(C)NC(=O)Nc2ccc(C)cc2)CC1,inactive
12,COc1ccc(C(=O)Nc2cc(C(F)(F)F)ccc2N2CCCC2)cc1S(=O)(=O)O,inactive
13,O=S(=O)(O)c1ccc(N2N=C(c3ccccc3)CC2c2ccccc2)cc1 (stereo unspecified),inactive
14,COc1ccc(C(=O)Nc2cc(C)ccc2N2CCCCC2)cc1S(=O)(=O)O,inactive
15,NC(=NCCc1c[nH]c2ccccc12)NS(=O)(=O)c1cc(F)ccc1F,inactive
16,Cc1ccc(NC(=O)NC2(C(=O)N3CCN(c4ccccc4)CC3)CCCCC2)cc1,inactive
